Source: PubChem BioAssay
JMJD2A Tudor: blocks the human JMJD2A Tudor domain; O75164; AlphaScreen JMJD2A-Tudor / H3K4me3 peptide binding; Potency, µM (top dose mostly 114 µM), without a hit: top-dose activity change, negative = inhibition, most hits filed as inhibitors; hit rate 4.4% among 390,000; AID 504339; further: on the % scale 0 is the no-effect control and ±100 the full control effect; nearly all actives have a fitted effect of over 50% in size
BAZ2B block: BAZ2B (human) inhibition. Q9UIF8. AlphaScreen BAZ2B-H3K14Ac peptide displacement. Potency, µM (highest dose often 114 µM), without a hit: at the highest dose activity change, negative = inhibition, most hits filed as inhibitors. hit rate 4.4% among 360,000; further: on the % scale 0 is the no-effect control and ±100 the full control effect; nearly all actives have a fitted effect of over 60% in size
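Multi-concentration screen (max 110 uM) measuring displacement of acetylated histone H3 peptide from BAZ2B by AlphaScreen, using 50 nM protein, 50 nM peptide and 10 ug/mL streptavidin donor plus Ni-chelate acceptor beads.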
HP1b chromo inh: inhibitors of HP1-beta chromodomain binding to methylated histone tails. P83916. AlphaScreen HP1-beta / biotin-H3K9me3 peptide binding. Potency, µM (top dose mostly 114 µM), for inactives: at the highest dose activity change, negative = inhibition, actives largely listed as inhibitors. hit rate 0.56% among 390,000; further: nearly all actives have a fitted effect of over 70% in size
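HP1-beta protein (50 nM final) preincubated 30 min at room temperature with biotinylated H3(1-18)K9me3 peptide (50 nM) in PBS pH 7.4, 0.01% Tween-20, then compound added for 30 min. AlphaScreen streptavidin donor/nickel chelate acceptor beads (10 ug/mL final), 30 min dark, luminescence read.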
G9a inh: G9a (human) methyltransferase inhibition; G9a H3K9 monomethylation, AlphaScreen, 2 h; Q96KQ7; hit rate 8.8% among 350,000; Potency, µM (series often up to 102 µM), without a hit: top-dose activity, negative = inhibition, hits mostly inhibitors; AID 504332; further: on the % scale 0 is the no-effect control and ±100 the full control effect; nearly all actives have a fitted effect of over 75% in size
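Using a bead-based AlphaScreen, monomethylated H3K9 product from 2 h room-temperature reactions (G9a 20 nM, peptide 500 nM, SAM 20 uM) was detected with 0.5 ug/mL rabbit anti-H3K9me1 antibody.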
Sfp inh: inhibitors of Bacillus subtilis Sfp phosphopantetheinyl transferase; Q9F4F7; Biochemical Sfp PPTase activity, qHTS; Potency, µM, inactives show largest response in the series, negative = inhibition, usual class: inhibitors; hit rate 3.5% among 310,000; AID 1490;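 further: the enzyme is Sfp with the accession as filed and its product quenches rhodamine fluorescence; 0% = enzyme reaction without inhibitor and -100% = no enzyme wells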
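Fluorescence-quenching assay: 15 nM Sfp-PPTase preincubated 15 min at room temperature with compound, then 5 uM rhodamine-CoA and 12.5 uM BHQ-2-labelled YbbR peptide added. Fluorescence (ex 525/em 598 nm) read at start and after 30 min; difference gives rate.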
* hit, by the source's call; u = inconclusive; x = not tested or not shown; [ ] = dose if it differs, or a comment. Most compounds without a hit are left out; they make up all but 12% or so of the library. The call rests on the fitted dose curve; in most records, active means well fitted curve in the direction sought with a large enough effect; inconclusive means small, poorly fitted or top-dose-only effect, or another doubt; inactive means no such curve, though single readings can be large; an effect the other way counts as inactive or inconclusive. Potency means the concentration at half of the fitted maximal effect.

SMILES | JMJD2A Tudor | BAZ2B block | HP1b chromo inh | G9a inh | Sfp inh
O=C(c1cnccn1)N1CCC2(CC1)CN(c1ccccc1)C2 | x | x | x | 28.1%[12.7 µM] | -11.0%
O=C(COc1ccccc1F)Nc1ccc(OCc2cc(=O)n3ccccc3n2)cc1 | 4.9% | -5.1% | 4.5%[57 µM] | -2.1%[59 µM] | x
COc1ccc(NC(=O)c2c(NCc3cccs3)sc3c2CCC(C)C3)c(OC)c1 (configuration not stated) | u | u | -13.1% | u | x
CCCOc1ccc(CNC(=O)Cn2cc3c(n2)-c2c(oc(C(=O)N4CCOCC4)c2C)CC3)cc1 | -11.7% | u | 23.0% | u | x
CC1(C)C2CCC1(C)C(NCC(O)COc1ccc(C#N)cc1)C2 (configuration not stated) | 12.6µM* | 25.1µM* | -23.3% | u | u
COCCN1CN(S(=O)(=O)c2cccc(Cl)c2)c2nc3ccccc3nc21 | -34.5% | -33.2% | -6.6% | 44.7µM* | 2.1%
CC(=O)Nc1c(Cl)cc2c(c1Cl)C(=O)c1ccccc1-2 | -12.3% | x | 13.1% | x | x
Cc1c(Cl)cccc1Nc1nc(NCCO)c2ccccc2n1 | -15.1% | -16.0% | 15.8% | 79.4µM* | -21.2%
COCCCc1cc(F)c(S(=O)(=O)N2CCN(S(=O)(=O)c3ccc4c(c3)OCCO4)CC2)cc1F | -11.6% | x | x | x | x
Cc1ccc(C(C2=C(O)CC(C)(C)CC2=O)C2C(=O)CC(C)(C)CC2=O)o1 (configuration not stated) | -8.0% | -30.7% | 61.5% | 25.1µM* | -18.3%
CC(=O)C1=C(C)NC(SCC(N)=O)=C(C#N)C1c1cccs1 (configuration not stated) | -14.0% | -4.3% | 18.8% | u | -24.7%
Cn1cccc1/C=N/N1CCN(Cc2ccccc2)CC1 | u | 50.1µM* | u | 25.1µM* | -22.5%
COc1ccccc1CNC(=O)Cc1csc2nc(-c3ccccc3)cn12 | -32.9% | u | 8.0%[57 µM] | -1.5%[59 µM] | x
COC(=O)C(CC(C)C)NC(=O)C(N)Cc1ccccc1 (configuration not stated) | u | 3.8% | 11.8% | 44.7µM* | 9.8%
COc1ccc(S(=O)(=O)NCc2ccc3c(c2)cc(C)n3C)cc1 | u | -35.7% | -19.1% | 70.8µM* | -9.4%
CC(=O)N1CCc2cc(Br)cc(S(=O)(=O)NCCc3ccc(Cl)cc3)c21 | 1.7% | 2.0% | 47.8% | 1.9%[59 µM] | x
Cc1ccc(C2C(C#N)=C3N=C(N)c4ccccc4N3C3=C2C(=O)CCC3)cc1 (configuration not stated) | u | 50.1µM* | 5.9% | u | -14.1%
Cc1occc1C(=O)Nc1cccc(Cl)c1Cl | -14.1% | -7.4% | 19.0% | x | -2.1%
Cc1cc(C)c(C#N)c(Cl)n1 | 1.4% | 1.3% | 14.8% | -0.6%[59 µM] | 5.6%
COc1ccc(-c2cc(-c3ccc(F)cc3)nc3c2COc2ccc(F)cc2-3)cc1 | 0.4% | -14.1% | 24.8% | -4.2%[59 µM] | x
CCN(CC)S(=O)(=O)c1ccc2c(c1)nc(SCC(=O)N1CCCCCC1)n2-c1ccc(OC)cc1 | -10.6% | -2.2% | 6.1% | -6.1%[59 µM] | 5.6%
CCc1cccc(OCC(=O)N(C)CC(=O)Nc2cccc(F)c2)c1 | -9.7% | 9.3% | 18.5% | 50.1µM* | x
CCOC(=O)c1c(-c2ccco2)csc1NC(=O)COC(=O)c1cnccn1 | u | 50.1% | u | 8.91µM* | x
CN(Cc1ccco1)S(=O)(=O)c1ccc(CN2C(=O)c3cccnc3C2=O)s1 | 31.6µM* | -35.8%[57.1 µM] | 10.3% | u | 8.3%
COc1ccccc1NC(=O)c1cc(S(=O)(=O)N(C)C2CCCCC2)ccc1F | -8.9% | 12.1% | 33.7% | 7.9%[59 µM] | x
CC(C)(C)OC(=O)NCCCCCNC(=O)c1nc[nH]c1C(=O)NCCCCCNC(=O)OC(C)(C)C | -21.4% | x | 49.0% | x | x
Cc1ccc2c(C)cc(=S)[nH]c2c1 | 0.0% | -18.4% | 33.4% | 50.1µM* | 5.7%
